# For some assays here: Entries with a potency or affinity are not part of this list.
# Legend:
# Design in all cases: scale not given: direction of the effect not stated beside the values
# [1] = biological target: Protein translocase subunit SecA (Escherichia coli (strain K12)) (UniProt P10408); experiment: Assay to Identify E. coli SecA ATPase Inhibitors; type: functional; details: 30 µM
# [2] = biological target: T1, Ubiquitin-activating enzyme e1, putative (Leishmania donovani (strain BPK282A1)) (UniProt E9BSI1); experiment: Leishmania donovani Ubiquitin Activating Enzyme (LdE1); type: functional; details: 30 µM
# T1 sequence (whole entry): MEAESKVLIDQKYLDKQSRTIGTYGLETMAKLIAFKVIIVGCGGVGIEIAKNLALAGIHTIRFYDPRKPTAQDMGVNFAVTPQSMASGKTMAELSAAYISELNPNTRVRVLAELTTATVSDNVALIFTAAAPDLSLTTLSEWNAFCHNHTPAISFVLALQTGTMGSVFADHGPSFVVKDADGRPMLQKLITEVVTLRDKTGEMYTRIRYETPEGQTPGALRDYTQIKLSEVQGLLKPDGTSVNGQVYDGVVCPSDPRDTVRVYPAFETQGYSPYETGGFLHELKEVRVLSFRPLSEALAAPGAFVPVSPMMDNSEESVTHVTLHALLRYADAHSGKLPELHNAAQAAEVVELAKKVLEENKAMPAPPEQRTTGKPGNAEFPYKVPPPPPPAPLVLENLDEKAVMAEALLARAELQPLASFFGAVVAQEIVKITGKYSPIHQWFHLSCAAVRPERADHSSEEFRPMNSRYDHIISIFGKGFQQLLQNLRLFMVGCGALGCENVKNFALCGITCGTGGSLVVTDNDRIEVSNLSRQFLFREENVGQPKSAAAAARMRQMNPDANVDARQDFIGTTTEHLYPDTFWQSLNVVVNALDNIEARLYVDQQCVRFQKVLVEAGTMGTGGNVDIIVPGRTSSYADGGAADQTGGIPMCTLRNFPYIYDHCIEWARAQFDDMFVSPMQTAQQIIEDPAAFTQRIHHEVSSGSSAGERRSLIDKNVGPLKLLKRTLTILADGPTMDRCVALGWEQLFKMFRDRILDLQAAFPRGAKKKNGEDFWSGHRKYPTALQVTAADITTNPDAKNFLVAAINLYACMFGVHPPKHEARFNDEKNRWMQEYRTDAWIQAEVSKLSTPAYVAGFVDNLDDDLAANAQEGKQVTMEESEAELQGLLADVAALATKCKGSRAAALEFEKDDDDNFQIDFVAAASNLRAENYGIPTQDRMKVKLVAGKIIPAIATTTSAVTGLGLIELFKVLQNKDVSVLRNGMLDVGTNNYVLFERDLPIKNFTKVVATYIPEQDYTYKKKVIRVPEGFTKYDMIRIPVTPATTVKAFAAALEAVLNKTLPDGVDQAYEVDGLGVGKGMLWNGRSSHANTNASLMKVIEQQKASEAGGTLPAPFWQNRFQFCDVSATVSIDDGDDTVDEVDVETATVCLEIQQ
# [3] = biological target: AMP-activated protein kinase, AMPK (Homo sapiens) (UniProt P54646+O43741+P54619+Q9UGJ0+Q9Y478+Q13131+Q9UGI9); experiment: AMP-dependent Kinase enzyme assay. An in vitro enzyme assay that detects ADP turnover that is directly proportional to AMPK activity. This uses naive AMPK that is activated during the assay with MK-8722; type: functional; details: 30 µM
# [4] = biological target: Sialic acid-binding Ig-like lectin 9 (Homo sapiens) (UniProt Q9Y336); experiment: Hs-Siglec9 ALPHAscreen SOP 20170721; details: 10 µM
# [5] = tested on: Trypanosoma cruzi; experiment: Trypanosoma cruzi phosphomannomutase and mannose-1-phosphate guanylyltransferase assay; type: functional; details: 10 µM
# [6] = biological target: T2, Arginase-2, mitochondrial (Homo sapiens) (UniProt P78540); experiment: in vitro enzyme assay to detect the production of urea directly proportional to the activity of Arginase II; type: functional; details: 33.3 µM; further: in the data most compounds retested in dose-response had high values
# T2 sequence (whole entry): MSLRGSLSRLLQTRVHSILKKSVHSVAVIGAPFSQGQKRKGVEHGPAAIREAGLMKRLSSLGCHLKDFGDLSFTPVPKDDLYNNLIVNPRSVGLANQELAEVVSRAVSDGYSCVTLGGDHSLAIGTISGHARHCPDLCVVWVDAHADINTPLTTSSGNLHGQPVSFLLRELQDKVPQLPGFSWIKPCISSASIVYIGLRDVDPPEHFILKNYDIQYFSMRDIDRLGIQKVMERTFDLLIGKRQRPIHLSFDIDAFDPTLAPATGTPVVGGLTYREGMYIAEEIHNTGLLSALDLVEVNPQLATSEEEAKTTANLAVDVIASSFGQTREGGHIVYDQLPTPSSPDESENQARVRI
# [7] = biological target: T3, Proteasome subunit beta (Trypanosoma cruzi) (UniProt O96673); experiment: Trypanosoma cruzi proteasome chymotrypsin-like activity (TcProtChymo) assay.; further: in the data most compounds retested in dose-response had high values; type: functional; details: 9.37 µM
# T3 sequence (whole entry): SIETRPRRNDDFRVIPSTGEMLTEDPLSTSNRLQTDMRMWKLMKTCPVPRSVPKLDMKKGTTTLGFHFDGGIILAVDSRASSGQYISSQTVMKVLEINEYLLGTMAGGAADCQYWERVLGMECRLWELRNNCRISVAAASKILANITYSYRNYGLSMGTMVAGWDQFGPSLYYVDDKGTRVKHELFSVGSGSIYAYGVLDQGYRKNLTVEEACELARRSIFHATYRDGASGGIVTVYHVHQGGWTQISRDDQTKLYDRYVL
# [8] = organism: Homo sapiens; experiment: To identify inhibition of the IFN signalling (Jak-Stat) pathway via expression of an eGFP reporter gene under the control of an IFN-stimulated response element (ISRE) containing MxA promoter.; type: functional; details: 30 µM
# [9] = biological target: T4, Tyrosyl-tRNA synthetase, putative (Trypanosoma cruzi (strain CL Brener)) (UniProt Q4DSP6); experiment: Trypanosoma cruzi tyrosyl tRNA synthetase (TcYRS) _High Tyrosine SOP; type: functional; details: 30 µM; further: in the data most compounds retested in dose-response had high values
# T4 sequence (whole entry): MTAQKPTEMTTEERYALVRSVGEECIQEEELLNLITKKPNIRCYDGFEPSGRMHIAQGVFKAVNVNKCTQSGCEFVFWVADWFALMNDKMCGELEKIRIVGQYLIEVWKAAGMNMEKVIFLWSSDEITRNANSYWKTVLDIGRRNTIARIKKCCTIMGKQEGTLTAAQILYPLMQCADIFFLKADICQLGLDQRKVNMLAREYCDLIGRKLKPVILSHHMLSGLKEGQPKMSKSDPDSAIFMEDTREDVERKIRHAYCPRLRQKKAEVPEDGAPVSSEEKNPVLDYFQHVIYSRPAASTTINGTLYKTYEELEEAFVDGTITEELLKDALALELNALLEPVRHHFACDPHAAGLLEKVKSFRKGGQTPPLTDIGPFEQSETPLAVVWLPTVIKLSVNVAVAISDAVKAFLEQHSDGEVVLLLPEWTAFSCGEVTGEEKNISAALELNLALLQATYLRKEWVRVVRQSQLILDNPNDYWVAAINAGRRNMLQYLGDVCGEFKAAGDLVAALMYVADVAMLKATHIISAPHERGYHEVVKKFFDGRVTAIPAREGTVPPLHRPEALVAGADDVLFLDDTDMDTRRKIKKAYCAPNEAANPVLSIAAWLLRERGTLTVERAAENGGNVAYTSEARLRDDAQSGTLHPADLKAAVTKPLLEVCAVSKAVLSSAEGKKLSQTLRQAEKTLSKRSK
# [10] = biological target: T4, Tyrosyl-tRNA synthetase, putative (Trypanosoma cruzi (strain CL Brener)); experiment: Trypanosoma cruzi tyrosyl tRNA synthetase (TcYRS) SOP; type: functional; details: 30 µM
# [11] = biological target: Chromo domain-containing protein 1 (Saccharomyces cerevisiae (strain ATCC 204508 / S288c) (Baker's yeast)) (UniProt P32657); experiment: ScCHD-1 Enzyme Inhibition Assay; type: functional; details: 30 µM; further: in the data most compounds retested in dose-response had high values
# Chain of Chromo domain-containing protein 1 (Saccharomyces cerevisiae (strain ATCC 204508 / S288c) (Baker's yeast)) (P32657 whole entry, the tested form may be a part): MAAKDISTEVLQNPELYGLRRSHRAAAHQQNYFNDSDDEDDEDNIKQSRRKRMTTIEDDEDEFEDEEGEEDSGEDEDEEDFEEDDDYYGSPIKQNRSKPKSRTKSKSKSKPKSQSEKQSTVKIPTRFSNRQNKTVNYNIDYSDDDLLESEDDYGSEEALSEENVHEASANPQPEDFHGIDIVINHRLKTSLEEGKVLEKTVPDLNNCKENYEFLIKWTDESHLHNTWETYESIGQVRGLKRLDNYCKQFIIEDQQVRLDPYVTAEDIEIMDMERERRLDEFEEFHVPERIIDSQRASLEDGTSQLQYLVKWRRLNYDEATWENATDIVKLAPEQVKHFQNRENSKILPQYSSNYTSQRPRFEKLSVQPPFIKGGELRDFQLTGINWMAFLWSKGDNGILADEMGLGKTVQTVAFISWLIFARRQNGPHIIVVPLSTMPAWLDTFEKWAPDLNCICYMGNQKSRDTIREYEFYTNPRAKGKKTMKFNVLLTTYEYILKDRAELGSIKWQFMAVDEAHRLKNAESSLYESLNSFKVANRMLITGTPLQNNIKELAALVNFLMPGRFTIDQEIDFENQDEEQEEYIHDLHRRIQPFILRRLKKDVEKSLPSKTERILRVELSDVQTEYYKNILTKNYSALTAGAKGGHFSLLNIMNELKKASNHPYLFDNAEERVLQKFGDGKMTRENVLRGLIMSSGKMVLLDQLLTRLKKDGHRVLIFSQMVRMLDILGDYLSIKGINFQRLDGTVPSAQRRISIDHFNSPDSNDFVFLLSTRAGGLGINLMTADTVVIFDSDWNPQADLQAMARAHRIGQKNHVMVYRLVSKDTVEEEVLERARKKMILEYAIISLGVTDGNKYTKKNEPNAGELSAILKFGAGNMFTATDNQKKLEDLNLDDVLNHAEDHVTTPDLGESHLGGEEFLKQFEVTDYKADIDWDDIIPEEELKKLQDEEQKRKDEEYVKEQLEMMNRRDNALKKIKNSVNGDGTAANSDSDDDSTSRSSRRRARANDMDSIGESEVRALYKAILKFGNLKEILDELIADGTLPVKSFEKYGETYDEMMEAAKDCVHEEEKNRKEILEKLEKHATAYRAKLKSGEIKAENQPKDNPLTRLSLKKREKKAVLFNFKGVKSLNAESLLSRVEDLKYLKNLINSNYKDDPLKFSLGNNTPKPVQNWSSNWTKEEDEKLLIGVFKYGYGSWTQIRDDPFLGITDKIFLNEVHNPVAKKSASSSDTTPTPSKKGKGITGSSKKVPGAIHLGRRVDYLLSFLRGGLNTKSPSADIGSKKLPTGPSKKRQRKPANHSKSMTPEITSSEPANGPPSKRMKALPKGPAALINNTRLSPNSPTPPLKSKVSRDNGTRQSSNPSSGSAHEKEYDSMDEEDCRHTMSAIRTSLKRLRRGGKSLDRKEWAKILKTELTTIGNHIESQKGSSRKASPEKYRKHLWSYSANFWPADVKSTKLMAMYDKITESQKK
# Chain of Protein translocase subunit SecA (Escherichia coli (strain K12)) (P10408 whole entry): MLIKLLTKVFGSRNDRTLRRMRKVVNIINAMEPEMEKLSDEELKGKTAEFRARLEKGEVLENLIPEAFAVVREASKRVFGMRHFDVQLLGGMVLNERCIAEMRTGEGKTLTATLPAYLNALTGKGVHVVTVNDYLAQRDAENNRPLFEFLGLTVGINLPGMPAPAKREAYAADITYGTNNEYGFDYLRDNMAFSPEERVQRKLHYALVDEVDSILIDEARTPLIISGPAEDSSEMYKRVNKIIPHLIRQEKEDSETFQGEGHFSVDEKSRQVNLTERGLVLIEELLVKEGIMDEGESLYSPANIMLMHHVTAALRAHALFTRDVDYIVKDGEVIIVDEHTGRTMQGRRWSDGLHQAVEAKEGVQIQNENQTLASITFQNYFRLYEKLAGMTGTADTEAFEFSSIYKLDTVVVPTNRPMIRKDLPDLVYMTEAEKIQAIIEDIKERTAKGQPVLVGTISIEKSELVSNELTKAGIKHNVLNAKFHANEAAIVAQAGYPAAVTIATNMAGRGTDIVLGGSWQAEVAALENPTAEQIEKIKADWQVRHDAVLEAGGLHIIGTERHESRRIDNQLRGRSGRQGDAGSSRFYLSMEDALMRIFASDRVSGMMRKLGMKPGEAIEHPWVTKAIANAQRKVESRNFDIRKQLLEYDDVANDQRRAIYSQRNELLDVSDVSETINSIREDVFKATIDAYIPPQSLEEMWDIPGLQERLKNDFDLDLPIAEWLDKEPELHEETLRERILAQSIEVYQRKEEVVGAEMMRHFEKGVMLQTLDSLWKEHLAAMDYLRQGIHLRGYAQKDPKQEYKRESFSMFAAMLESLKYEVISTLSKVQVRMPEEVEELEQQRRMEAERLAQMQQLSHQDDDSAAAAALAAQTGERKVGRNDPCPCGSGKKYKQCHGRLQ
# Chain of Sialic acid-binding Ig-like lectin 9 (Homo sapiens) (Q9Y336 whole entry): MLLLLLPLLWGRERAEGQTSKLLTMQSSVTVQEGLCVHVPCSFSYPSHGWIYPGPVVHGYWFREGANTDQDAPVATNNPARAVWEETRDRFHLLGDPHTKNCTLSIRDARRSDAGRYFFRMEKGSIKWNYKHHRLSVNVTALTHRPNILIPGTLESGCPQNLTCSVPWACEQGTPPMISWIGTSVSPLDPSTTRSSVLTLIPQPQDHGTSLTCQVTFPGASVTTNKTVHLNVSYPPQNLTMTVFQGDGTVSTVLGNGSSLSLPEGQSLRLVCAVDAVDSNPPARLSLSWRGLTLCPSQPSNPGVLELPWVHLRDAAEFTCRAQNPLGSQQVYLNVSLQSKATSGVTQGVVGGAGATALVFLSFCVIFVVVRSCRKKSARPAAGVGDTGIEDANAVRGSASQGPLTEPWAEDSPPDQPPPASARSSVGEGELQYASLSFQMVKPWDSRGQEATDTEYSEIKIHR
Compound,Percent Effect [1] [%],Percent Effect [2] [%],Percent Effect [3] [%],Percent Effect [4] [%],Percent Effect [5] [%],Percent Effect [6] [%],Percent Effect [7] [%],Percent Effect [8] [%],Percent Effect [9] [%],Percent Effect [10] [%],Percent Effect [11] [%]
COc1cc(CNC(=O)CNc2cc(Cl)ccc2OC)ccn1,-4.04,0,-0.0708,2.86,-2.55,0.802,3.6,9.38,-4.43,3.7,0.373
COCCN(Cc1ccc(F)cc1Cl)C(=O)c1ccncc1,-1.67,-1.39,-3.11,0.447,0.486,-1.32,5.09,0.399,-1.05,0,-1.32
Cc1cc(C)n(CC2CCCN2C(=O)CCc2cscn2)n1 (stereo not given),-2.42,-5.26,7.92,-2.27,8.08,1.92,-4.51,-4.45,-0.49,0,1.57
CC(C)c1n[nH]c(C2CN(C(=O)C3=COCC3)CCO2)n1 (stereo not given),-3.67,2.63,1.65,11.9,0.0934,5.4,-5.33,-8.69,2.46,3.7,10.5
Cn1cccc1CCC(=O)N1CCC2(CC1)c1ccccc1CC2O (stereo not given),0.249,13,-1.66,10.8,4.23,-38.6,20.6,21.3,11.8,16.1,5.42
Cc1nn(C)c(N2CCOCC2)c1CNC(C)c1ccco1 (stereo not given),-4.24,20.8,131,26.4,6.32,2.21,13.9,-7.48,3.16,20.5,-8.31
Cc1nc(O)cc(C2CCN(Cc3cccc(F)c3F)C2)n1 (stereo not given),-5.61,20.3,-0.666,-0.896,1.19,-3.94,9.83,2.45,2.15,16.9,-14.2
Cc1ccc(C(=O)N2C[C@@H]3COC[C@]3(COc3cccnc3)C2)cn1,1.3,18.9,0.636,-16.3,1.07,7.33,13.3,30.2,4.32,7.69,4.76
Cn1ncc2c(=O)[nH]c(CN(Cc3ccco3)C3CCCC3)nc21,-5.65,23.4,-6.78,6.27,2.81,-1.42,14.7,6.82,2.91,24.4,-9.65
C[C@@H]1CN(C(=O)c2ccsc2)C[C@]12CCN(c1ccsc1)C2=O,-3.14,0,13.8,-0.135,-3.54,-1.63,2.91,5.8,5.32,3.85,0.408

# From ChEMBL document CHEMBL3988442, “University of Dundee, Small-Polar-MMV Screening Library” (2021)
